Data taken from PubChem BioAssay AID493229 (Broad Institute, 2011).
Potency and affinity values are given separately. Inconclusive results are not listed. Entries that show only a call come without a potency. Activity calls are given as the source filed them. No rule for the calls is given here.

Target: Protein RecA (Mycobacterium tuberculosis (strain ATCC 25618 / H37Rv)) (UniProt P9WHJ3)
Test: Mycobacterium tuberculosis RecA intein splicing inhibitors, confirmatory dry powder dose response (AID 493229)

Chain of Protein RecA (Mycobacterium tuberculosis (strain ATCC 25618 / H37Rv)) (P9WHJ3 whole entry, looked up): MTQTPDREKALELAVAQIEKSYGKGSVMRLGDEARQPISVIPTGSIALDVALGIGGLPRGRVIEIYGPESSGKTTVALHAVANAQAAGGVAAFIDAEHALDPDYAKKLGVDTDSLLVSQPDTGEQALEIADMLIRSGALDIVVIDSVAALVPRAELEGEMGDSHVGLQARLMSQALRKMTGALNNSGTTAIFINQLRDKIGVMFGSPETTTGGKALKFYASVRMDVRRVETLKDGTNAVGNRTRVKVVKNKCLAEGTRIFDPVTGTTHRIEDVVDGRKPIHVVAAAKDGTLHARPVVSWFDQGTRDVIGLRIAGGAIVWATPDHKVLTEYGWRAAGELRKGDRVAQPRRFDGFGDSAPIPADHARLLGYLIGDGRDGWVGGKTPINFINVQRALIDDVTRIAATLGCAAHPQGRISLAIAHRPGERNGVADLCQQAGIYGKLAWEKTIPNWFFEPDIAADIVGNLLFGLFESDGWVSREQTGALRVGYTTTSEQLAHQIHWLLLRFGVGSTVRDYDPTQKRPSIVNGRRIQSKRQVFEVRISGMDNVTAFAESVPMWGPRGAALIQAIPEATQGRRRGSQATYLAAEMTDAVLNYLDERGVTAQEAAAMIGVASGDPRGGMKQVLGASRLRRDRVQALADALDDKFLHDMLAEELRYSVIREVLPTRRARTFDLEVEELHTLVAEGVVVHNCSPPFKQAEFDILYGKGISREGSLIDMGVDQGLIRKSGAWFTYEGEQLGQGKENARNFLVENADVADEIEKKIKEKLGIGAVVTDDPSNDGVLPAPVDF

For `Nc1cn(-c2ccccc2)nc1-c1ccc(F)cc1`, the outcome was “inactive”.
